Measurements as given in PubChem BioAssay AID2557 (NMMLSC, 2010).
Values joined by “and” are separate entries in the source; they are usually repeats but may differ in a detail not shown here. Identical values can stand only once. Out of some 330,000 compounds screened, about 650 (0.2%) were called active. The list comes from a sample in which actives are over-represented; it also holds similar structures and randomly drawn compounds. Unmarked numbers belong to inactive results. Rule as the data show it: active = inhibition above about 50%; inactive = the rest.

Target: Integrin alpha-4 (Homo sapiens) (UniProt P13612)
Assay: inhibition in human VLA-4 binding assay, primary screen, VLA-4 allosteric modulator project, MLPCN library, flow cytometry, VLA-4 expressing cells (AID 2557)
Settings: ligand binding flow cytometry, active compounds read high, about 7 µM as worked out from the volumes in the protocol

Sequence of Integrin alpha-4 (Homo sapiens) (P13612 whole entry, looked up): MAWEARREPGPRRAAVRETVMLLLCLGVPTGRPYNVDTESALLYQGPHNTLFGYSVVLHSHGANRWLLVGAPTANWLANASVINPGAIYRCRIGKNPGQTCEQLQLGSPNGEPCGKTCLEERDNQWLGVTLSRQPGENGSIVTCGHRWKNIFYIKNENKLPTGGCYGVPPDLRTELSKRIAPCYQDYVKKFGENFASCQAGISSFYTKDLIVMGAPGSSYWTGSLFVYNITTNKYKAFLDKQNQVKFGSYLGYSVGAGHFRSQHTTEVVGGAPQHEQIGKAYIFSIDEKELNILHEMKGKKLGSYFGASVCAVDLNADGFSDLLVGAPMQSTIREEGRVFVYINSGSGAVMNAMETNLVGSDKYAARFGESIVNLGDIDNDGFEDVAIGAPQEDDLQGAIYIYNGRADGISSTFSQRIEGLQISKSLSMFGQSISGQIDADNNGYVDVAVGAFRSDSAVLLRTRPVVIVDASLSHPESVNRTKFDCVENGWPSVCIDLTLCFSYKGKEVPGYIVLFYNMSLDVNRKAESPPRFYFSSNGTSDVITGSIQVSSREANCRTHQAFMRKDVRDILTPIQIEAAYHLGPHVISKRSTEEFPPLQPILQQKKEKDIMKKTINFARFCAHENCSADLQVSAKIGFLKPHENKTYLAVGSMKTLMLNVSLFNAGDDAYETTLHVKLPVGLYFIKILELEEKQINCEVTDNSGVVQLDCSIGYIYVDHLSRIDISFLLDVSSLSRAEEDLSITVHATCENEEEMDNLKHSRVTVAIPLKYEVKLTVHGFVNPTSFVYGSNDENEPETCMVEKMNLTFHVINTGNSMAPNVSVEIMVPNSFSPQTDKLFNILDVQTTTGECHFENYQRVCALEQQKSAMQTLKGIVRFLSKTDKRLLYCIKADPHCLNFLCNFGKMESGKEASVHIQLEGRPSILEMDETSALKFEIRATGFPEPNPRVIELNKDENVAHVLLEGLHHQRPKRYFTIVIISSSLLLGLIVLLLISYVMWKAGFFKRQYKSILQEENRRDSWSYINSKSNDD

Row | Structure (SMILES) | inhibition
1 | C=CCn1c(O)c(/C=N/N2CCOCC2)c(=O)[nH]c1=S | 7.33%
2 | CCOC(=O)C1=C(C)OC(N)=C(C(=O)OC)C12C(=O)Nc1ccc(Br)cc12 (stereo not given) | 15.8%
3 | COc1ccc(-n2c(-c3ccccc3)nc3ccccc3c2=O)cc1 | -3.5%
4 | C=CCN1C(=O)C2(C(C(=O)OCC)=C(N)Oc3c2c(=O)oc2ccccc32)c2ccccc21 (stereo not given) | 59.3% (active)
5 | Cc1nc2ccccc2c(=O)n1-c1ccc(Cl)cc1Cl | 24.4%
6 | CCc1nnc(NS(=O)(=O)c2ccc(N=Cc3c(O)n(-c4ccccc4)c(=O)[nH]c3=O)cc2)s1 | -0.39%
7 | Cn1c(O)c(C(=Nc2ccc(F)cc2)c2ccccc2)c(=O)n(C)c1=O | 5.63%
8 | CN(C)C(=O)Oc1cc(OC(=O)N(C)C)cc(C(O)CNC(C)(C)C)c1 (stereo not given) | -22.5% and -5.62%
9 | CCOC(=O)CC1=C(C(=O)OCC)C2(C(=O)N1)C(C(=O)OC)=C(N)Oc1ccccc12 (stereo not given) | -7.95%
10 | O=c1c2ccccc2nc(-c2ccc(Cl)cc2Cl)n1-c1ccncc1 | 62.6% (active)
